Read-out in assay [1]: Low-density lipoprotein receptor (LDLR), LDLR (gene 3949)
The experiment in a line: BSK_CASM3C_LDLR: BioMAP Diversity Plus: CASM3C Assay for Low-density lipoprotein receptor (LDLR) Biomarker Activity (AID 2283045).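 Further: LDLR protein level on the cell surface quantified by ELISA.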 The settings on record: primary human coronary artery smooth muscle cells; actives raise or lower the signal.

Read-out in assay [2]: Monocyte Chemoattractant Protein-1 (MCP1), CCL2 (gene 6347)
The experiment in a line: BSK_CASM3C_MCP1: BioMAP Diversity Plus: CASM3C Assay for Monocyte Chemoattractant Protein-1 (MCP1) Biomarker Activity (AID 2283046).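 Further: MCP-1 level quantified by ELISA 24 h after dosing.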 Particulars: primary human coronary artery smooth muscle cells; actives raise or lower the signal.

Assay [3] can be described thus: BSK_CASM3C_Proliferation: Cell Proliferation Assessment in the BioMAP Diversity Plus: CASM3C Assay (AID 2283047).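 Further: sulforhodamine B total protein stain as relative cell number at 560 nm; sub-confluent cells exposed 48 h before staining; fitted both ways against DMSO so gain or loss of cell number.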 The settings on record: primary human coronary artery smooth muscle cells.
Read-out in assay [4]: Monokine induced gamma interferon (MIG), CXCL9 (gene 4283)
The experiment in a line: BSK_CASM3C_MIG: BioMAP Diversity Plus: CASM3C Assay for Monokine induced gamma interferon (MIG) Biomarker Activity (AID 2283048).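 Further: MIG protein level measured by ELISA.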 The settings on record: primary human coronary artery smooth muscle cells; actives raise or lower the signal.

Read-out in assay [5]: serum amyloid A (SAA), SAA1 (gene 6288)
The experiment in a line: BSK_CASM3C_SAA: BioMAP Diversity Plus: CASM3C Assay for serum amyloid A (SAA) Biomarker Activity (AID 2283049).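 Further: SAA protein level quantified by ELISA.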 Particulars: primary human coronary artery smooth muscle cells; actives raise or lower the signal.

Assay [6] is described as follows: BSK_CASM3C_SRB: Viability Assessment in the BioMAP Diversity Plus: CASM3C Assay (AID 2283050).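 Further: total protein by SRB staining as cytotoxicity measure in parallel cultures.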 Particulars: primary human coronary artery smooth muscle cells.
Read-out in assay [7]: Thrombomodulin, THBD (gene 7056)
The experiment in a line: BSK_CASM3C_Thrombomodulin: BioMAP Diversity Plus: CASM3C Assay for Thrombomodulin Biomarker Activity (AID 2283051).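 Further: thrombomodulin protein level measured by ELISA 24 h after dosing.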 Particulars: primary human coronary artery smooth muscle cells; actives raise or lower the signal.

Read-out in assay [8]: Tissue Factor, F3 (gene 2152)
The experiment in a line: BSK_CASM3C_TissueFactor: BioMAP Diversity Plus: CASM3C Assay for Tissue Factor Biomarker Activity (AID 2283052).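 Further: cell surface tissue factor protein level read by ELISA.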 The settings on record: primary human coronary artery smooth muscle cells; actives raise or lower the signal.

Read-out in assay [9]: Interferon-gamma inducible Protein 10 (IP10), CXCL10 (gene 3627)
Description: BSK_hDFCGF_IP10: BioMAP Diversity Plus: hDFCGF Assay for Interferon-gamma inducible Protein 10 (IP10) Biomarker Activity (AID 2283053). Particulars: primary human foreskin fibroblasts; actives raise or lower the signal. A digest of the protocol:
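Human foreskin fibroblast primary cells (hDFCGF system) were dosed with chemical and assayed at 24 h; IP-10 measured by ELISA. Activity fitted bidirectionally relative to DMSO negative control as baseline.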

Read-out in assay [10]: Urokinase-type plasminogen activator receptor (uPAR), PLAUR (gene 5329)
Description: BSK_CASM3C_uPAR: BioMAP Diversity Plus: CASM3C Assay for Urokinase-type plasminogen activator receptor (uPAR) Biomarker Activity (AID 2283054).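 Further: cell-surface uPAR protein level quantified by ELISA.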 The settings on record: primary human coronary artery smooth muscle cells; actives raise or lower the signal.

Read-out in assay [11]: Vascular cell adhesion molecule 1 (VCAM1), VCAM1 (gene 7412)
The experiment in a line: BSK_CASM3C_VCAM1: BioMAP Diversity Plus: CASM3C Assay for Vascular cell adhesion molecule 1 (VCAM1) Biomarker Activity (AID 2283055).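 Further: VCAM-1 protein level quantified by ELISA on the cells.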 The settings on record: primary human coronary artery smooth muscle cells; actives raise or lower the signal.

Read-out in assay [12]: Collagen III, COL3A1 (gene 1281)
Description: BSK_hDFCGF_CollagenIII: BioMAP Diversity Plus: hDFCGF Assay for Collagen III Biomarker Activity (AID 2283056). The settings on record: primary human foreskin fibroblasts; actives raise or lower the signal. A digest of the protocol: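 Response relative to DMSO, fitted in both directions, reflects ELISA-measured collagen III in human primary skin fibroblasts 24 h after compound addition.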

Read-out in assay [13]: Epidermal growth factor receptor (EGFR), EGFR (gene 1956)
Description: BSK_hDFCGF_EGFR: BioMAP Diversity Plus: hDFCGF Assay for Epidermal growth factor receptor (EGFR) Biomarker Activity (AID 2283057). Particulars: primary human foreskin fibroblasts; actives raise or lower the signal. A digest of the protocol:
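Primary human foreskin fibroblasts were exposed to compound for 24 h, after which cell-surface EGFR was quantified by ELISA. Activity was fitted bidirectionally against the DMSO negative control as baseline.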

Read-out in assay [14]: Interleukin-8 (IL8), CXCL8 (gene 3576)
Description: BSK_hDFCGF_IL8: BioMAP Diversity Plus: hDFCGF Assay for Interleukin-8 (IL8) Biomarker Activity (AID 2283058). Particulars: primary human foreskin fibroblasts; actives raise or lower the signal. A digest of the protocol:
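Fibroblast monolayers (human foreskin, hDFCGF) received test chemical for 24 h before ELISA detection of IL-8; either increases or decreases relative to DMSO count as activity.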

Assay [15] is described as follows: BSK_hDFCGF_Proliferation: Cell Proliferation Assessment in the BioMAP Diversity Plus: hDFCGF Assay (AID 2283059).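 Further: curves fitted for both rise and fall of signal versus DMSO baseline.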 The settings on record: primary human foreskin fibroblasts. In short, it runs like this:
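Total protein read at 560 nm after 0.1% SRB staining of TCA-fixed human skin fibroblasts, […]. Activity is fitted in both directions relative to DMSO as baseline.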

Read-out in assay [16]: Macrophage colony-stimulating factor (MCSF), CSF1 (gene 1435)
The experiment in a line: BSK_hDFCGF_MCSF: BioMAP Diversity Plus: hDFCGF Assay for Macrophage colony-stimulating factor (MCSF) Biomarker Activity (AID 2283060). The settings on record: primary human foreskin fibroblasts; actives raise or lower the signal. In short, it runs like this: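 fibroblasts (human foreskin, primary), 24 h post-dose; M-CSF by ELISA; bidirectional fit, DMSO = baseline.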

Assay [17] is described as follows: BSK_hDFCGF_SRB: Viability Assessment in the BioMAP Diversity Plus: hDFCGF Assay (AID 2283061).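 Further: cells exposed to compound for 24 h before the read.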 The settings on record: primary human foreskin fibroblasts. A digest of the protocol:
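SRB-based viability read on primary human skin fibroblasts at 24 h: TCA fixation, 0.1% dye, 560 nm. Gain or loss of signal is fitted against the DMSO negative control.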

Read-out in assay [18]: TIMP metallopeptidase inhibitor 1 (TIMP1), TIMP1 (gene 7076)
Description: BSK_hDFCGF_TIMP1: BioMAP Diversity Plus: hDFCGF Assay for TIMP metallopeptidase inhibitor 1 (TIMP1) Biomarker Activity (AID 2283062). The settings on record: primary human foreskin fibroblasts; actives raise or lower the signal. In short, it runs like this:
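Bidirectional curve fitting against DMSO baseline yielded this endpoint, based on ELISA detection of TIMP-1 in primary human foreskin fibroblasts exposed to compound for 24 h.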

Read-out in assay [19]: Monokine induced gamma interferon (MIG), CXCL9 (gene 4283)
Description: BSK_hDFCGF_MIG: BioMAP Diversity Plus: hDFCGF Assay for Monokine induced gamma interferon (MIG) Biomarker Activity (AID 2283063). The settings on record: primary human foreskin fibroblasts; actives raise or lower the signal. A digest of the protocol:
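Endpoint derived by bidirectional fitting relative to DMSO; MIG quantified via ELISA in primary human foreskin fibroblasts harvested 24 h after dosing.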

Read-out in assay [20]: Matrix Metallopeptidase 1 (MMP1), MMP1 (gene 4312)
Description: BSK_hDFCGF_MMP1: BioMAP Diversity Plus: hDFCGF Assay for Matrix Metallopeptidase 1 (MMP1) Biomarker Activity (AID 2283064). The settings on record: primary human foreskin fibroblasts; actives raise or lower the signal. A digest of the protocol: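 hDFCGF primary fibroblasts (human foreskin); chemical added; 24 h; MMP1 by ELISA; bidirectional fit vs DMSO.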

The text below walks through data of PubChem BioAssay (EPA / NIEHS).

Active and inactive are the calls of the source. How the source made its calls: active means hit-call score of the fitted dose curve at least 0.9, where 1 is the maximum; inactive means score below 0.9.

As to `CC(N)=O`, the result in [1], in assay [2], in assay [3], in [4], in assay [5] and in assay [6] was inactive. The outcome in [7], in [8], in assay [9], in assay [10], in [11] and in [12] was inactive. The outcome in assay [13], in assay [14], in assay [15], in assay [16], in assay [17] and in assay [18] was inactive. In addition, the outcome in assay [19] and in [20] was inactive.

In the case of `CC(=O)OC1CC(C)OC(C)O1` (stereo not given), the outcome in [1], in assay [2], in assay [3], in assay [4], in assay [5] and in assay [6] was inactive. Also, the result in assay [7], in assay [8], in assay [9], in assay [10], in assay [11] and in [12] was inactive. Further, the outcome in [13], in assay [14], in [15], in assay [16], in assay [17] and in assay [18] was inactive. The outcome in assay [19] and in [20] was inactive.

Take `CC(=O)CC(c1ccccc1)c1c(O)c2ccccc2oc1=O` (stereo not given): the result in [1], in assay [2], in assay [3], in [4], in assay [5] and in assay [6] was inactive. Besides, the outcome in [7], in [8], in [9], in assay [10], in assay [11] and in [12] was inactive. The outcome in assay [13], in assay [14], in assay [15], in [16], in [17] and in [18] was inactive. Moreover, the outcome in assay [19] and in assay [20] was inactive.

Turning to `O=C(O)CC(O)(CC(=O)O)C(=O)O`, the outcome in assay [1], in assay [2], in [3], in assay [4], in [5] and in assay [6] was inactive. Moreover, the result in assay [7], in assay [8], in [9], in assay [10], in [11] and in assay [12] was inactive. For the same compound, the result in [13], in assay [14], in [15], in assay [16], in assay [17] and in assay [18] was inactive. Besides, the result in [19] and in assay [20] was inactive.

For orientation: AC50 means the concentration giving half of the maximal activity seen. Turning to `CCCCCCCCCCCCCCCCO`, the result in assay [1], in assay [2], in assay [3], in assay [4], in [5] and in [6] was inactive. Further, the outcome in assay [7], in assay [8], in assay [9], in [10], in [11] and in assay [12] was inactive. Also, the result in assay [13], in [14], in assay [16], in assay [17], in assay [18] and in assay [20] was inactive. For the same compound, the AC50 in [15] is 6.73 µM (active); in [19] it was 0.777 µM (active).

Regarding `CC(=O)S[C@H](C(=O)N[C@H]1Cc2ccccc2[C@H]2CCC[C@@H](C(=O)O)N2C1=O)C(C)C`, the result in [1], in assay [2], in [3], in assay [4], in [5] and in [6] was inactive. Also, the outcome in [7], in assay [8], in assay [9], in [10], in assay [11] and in assay [12] was inactive. For the same compound, the result in assay [13], in [14], in assay [15], in assay [16], in assay [17] and in [18] was inactive. Also, the outcome in assay [19] and in assay [20] was inactive.

In the case of `COC(=O)CCC(=O)OC`, the outcome in assay [1], in assay [2], in assay [3], in assay [4], in [5] and in [6] was inactive. Also, the outcome in assay [7], in assay [8], in [9], in assay [10], in assay [11] and in [12] was inactive. The outcome in assay [13], in assay [14], in [15], in assay [16], in [17] and in assay [18] was inactive. Further, the result in [19] and in assay [20] was inactive.
